Most compounds without a hit are left out; they make up all but 19% or so of the library.
DT40 TDP1 no CPT – qHTS for Inhibitors of human tyrosyl-DNA phosphodiesterase 1 (TDP1): qHTS in cells in absence of CPT | hit rate 15% among 420,000 | Potency, µM (series often up to 46.2 µM), actives largely listed as inhibitors | AID 686978, 2013 | DT40 Tdp1-/- hTDP1 cells, no CPT, ATP luminescence, 48 h; further: nearly all actives have a fitted effect of over 55% in size
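Camptothecin absent (DMSO only). Human TDP1-complemented DT40 knockout cells, 400 cells/well, 37 °C for minimum 48 hr; ATP measured via CellTiter-Glo, 30 min dark incubation, luminescence.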
TGFb inhibitor – TGF-b pathway inhibition; Potency, µM (top dose mostly 46.1 µM), usual class: inhibitors; HepG2 CAGA-GFP TGF-b/SMAD3 reporter, GFP fluorescence, 18 h; TGF-beta stimulated, 500 pg/mL final; hit rate 1.2% among 410,000; further: nearly all actives have a fitted effect of over 65% in size
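Using HEPG2 CAGA-GFP reporter cells at 1000 cells/well, we pinned test compounds, stimulated with recombinant TGF-beta (500 pg/mL final) and measured total well GFP after 18 h.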
TDP1 inh – TDP1 (human) enzyme inhibition | hit rate 0.28% among 350,000 | Potency, µM (highest dose often 130 µM), most hits filed as inhibitors | Q9NUW8 | recombinant TDP1, AlphaScreen DNA substrate cleavage | AID 485290; further: nearly all actives have a fitted effect of over 40% in size
Target sequence (Q9NUW8 whole entry, looked up): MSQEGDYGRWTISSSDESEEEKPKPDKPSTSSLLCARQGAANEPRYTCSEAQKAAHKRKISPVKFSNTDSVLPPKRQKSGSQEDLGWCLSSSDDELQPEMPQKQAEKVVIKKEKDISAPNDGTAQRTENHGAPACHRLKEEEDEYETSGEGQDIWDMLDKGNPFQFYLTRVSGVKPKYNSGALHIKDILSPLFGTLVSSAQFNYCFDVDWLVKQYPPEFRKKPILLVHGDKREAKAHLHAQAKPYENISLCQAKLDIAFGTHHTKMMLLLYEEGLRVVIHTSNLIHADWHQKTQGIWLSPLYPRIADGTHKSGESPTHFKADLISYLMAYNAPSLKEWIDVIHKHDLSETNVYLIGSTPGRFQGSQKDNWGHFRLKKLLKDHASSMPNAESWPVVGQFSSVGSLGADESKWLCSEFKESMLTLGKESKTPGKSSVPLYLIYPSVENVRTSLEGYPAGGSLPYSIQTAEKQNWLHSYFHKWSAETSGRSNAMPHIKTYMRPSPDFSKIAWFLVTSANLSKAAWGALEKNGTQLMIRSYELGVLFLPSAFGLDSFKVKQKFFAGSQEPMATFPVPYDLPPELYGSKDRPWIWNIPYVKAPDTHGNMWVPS
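Recombinant E. coli-expressed Tdp1 (1 nM) preincubated with compound 15 min at RT, then 5'-biotin/3'-phosphotyrosine-FITC DNA substrate (15 nM) added for 5 min. AlphaScreen beads (10 ug/ml) added, 10 min RT; tyrosine-FITC cleavage read as signal loss.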
HepG2 tox – counter-screen for TGF-b inhibitors: cytotoxicity in HepG2 cells | hit rate 0.76% among 410,000 | HepG2 CAGA-GFP viability, ATP luminescence, 18 h | Potency, µM (series often up to 46.1 µM), actives largely listed as cytotoxic
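CellTiter-Glo luminescence gave cytotoxicity after 18 hours at 37 degrees C. The cells were HepG2 CAGA-GFP in 1% FBS DMEM, stimulated with 500 pg/mL TGF-beta after compound addition. %Activity was normalised to no-cell wells (complete cell-killing) and DMSO (no toxicity), and curves were fitted and classified.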
TDP1 cell CPT – DT40-hTDP1 cell growth loss with CPT | hit rate 12% among 420,000 | Potency, µM (series often up to 46.2 µM), usual class: inhibitors | chicken DT40 Tdp1-/-;hTDP1 cells + 20 nM CPT, ATP luminescence, 48 h | AID 686979; further: nearly all actives have a fitted effect of over 55% in size
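Cell growth measured by CellTiter-Glo luminescence after a minimum 48 h, 37 C compound exposure with 20 nM CPT in Tdp1-knockout DT40 cells stably expressing hTDP1, seeded 400/well; qHTS titration format.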
IL-1B inflam inh – blocks inflammasome-driven IL-1 beta release; THP-1 LPS/ATP IL-1B secretion, AlphaLISA, 16 h; stronger effect = lower value; AID 743279; activity change, % at 57.5 µM; hit rate 4.7% among 360,000; in the data active means activity change below about -50%; inconclusive means mostly about -30% to -49%
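THP-1 cells pretreated 1 hr with compounds (up to 57.5 uM final), then stimulated with LPS (250 ng/mL final) plus ATP (1.25 mM final); secreted IL-1B measured by AlphaLISA after 16 hr, decreased signal indicating inhibition.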
Of the large screens only hits and unclear results are named; the others gave an inactive call. Unless noted, the call rests on the fitted dose curve; in most records, active means well fitted curve in the direction sought with a large enough effect; inconclusive means small, poorly fitted or top-dose-only effect, or another doubt; inactive means no such curve, though single readings can be large; an effect the other way counts as inactive or inconclusive.

O=C(c1cccc2ccccc12)C1CCCN(C(=O)CCc2cnccn2)C1 (configuration not stated)	DT40 TDP1 no CPT 8.2µM, TDP1 cell CPT inconclusive
O=C(O)CCc1cc(F)c(S(=O)(=O)N2CCN(S(=O)(=O)c3ccc4c(c3)OCCO4)CC2)cc1F	none (no result: DT40 TDP1 no CPT, TGFb inhibitor, HepG2 tox, TDP1 cell CPT, IL-1B inflam inh)
CC(=O)NC(C)c1nc2ccccc2n1Cc1ccccc1Cl (configuration not stated)	DT40 TDP1 no CPT inconclusive, TDP1 cell CPT inconclusive (no result: IL-1B inflam inh)
Cc1nn(CC(=O)N2CCC(N3CCCCC3)CC2)c(=O)c2c1sc1ccccc12	none
CCc1ccccc1Nc1cc(C(=O)NCCc2ccccc2)c2ccccc2n1	DT40 TDP1 no CPT inconclusive, TGFb inhibitor inconclusive, TDP1 cell CPT inconclusive (no result: IL-1B inflam inh)
CCCCNC(=O)C1(C)CCCCN1CC(=O)c1ccc(OC)cc1 (configuration not stated)	DT40 TDP1 no CPT 26µM, TDP1 cell CPT 16µM (no result: TDP1 inh)
CCOC(=O)N1CCN(C(=O)Nc2sc3nc4n(c(=O)c3c2C)CCC(C)CC4)CC1 (configuration not stated)	DT40 TDP1 no CPT inconclusive, TDP1 cell CPT inconclusive
C[C@H](CO)N1C[C@H](C)[C@H](CN(C)Cc2ccccc2)Oc2ccc(NC(=O)Nc3ccc(F)cc3)cc2C1=O	DT40 TDP1 no CPT inconclusive, TGFb inhibitor inconclusive, TDP1 cell CPT inconclusive
Cc1ccc(C)c(N2CCN(C(=O)C(C)n3c(C)c4cnn(-c5ccccc5)c(=O)c4c3C)CC2)c1 (configuration not stated)	DT40 TDP1 no CPT 16.4µM, TGFb inhibitor inconclusive, TDP1 cell CPT 20.6µM (no result: IL-1B inflam inh)
Cc1ccc(Cl)cc1N1CCN(C(=O)CCn2c(=O)c3cccn3c3cccnc32)CC1	DT40 TDP1 no CPT 6.51µM, TDP1 cell CPT 9.2µM (no result: IL-1B inflam inh)
N#Cc1c(SCc2ccc(Cl)cc2)sc(C(=O)c2ccccc2)c1N	DT40 TDP1 no CPT inconclusive, TDP1 cell CPT inconclusive
COc1ccccc1NC(=O)Cn1c(SCC(=O)Nc2ccc(F)cc2)nc2ccccc21	DT40 TDP1 no CPT inconclusive, TDP1 cell CPT inconclusive (no result: IL-1B inflam inh)
Cc1ccc(OCCCCCCN2CCNCC2)cc1	DT40 TDP1 no CPT 20.6µM, TDP1 cell CPT 18.4µM, IL-1B inflam inh -89.7 (no result: TDP1 inh)
COCCn1c(SCC(=O)N2CCCc3ccccc32)nc2c(c1=O)SC(C)C2 (configuration not stated)	DT40 TDP1 no CPT inconclusive, TDP1 cell CPT inconclusive
COc1ccc(NC(=O)CCCc2nc(-c3ccco3)no2)c(OC)c1	none (no result: IL-1B inflam inh)
O=C(CSc1nnc(CNC(=O)c2cccs2)o1)c1ccc(Cl)cc1	DT40 TDP1 no CPT inconclusive, TDP1 cell CPT 20.6µM, IL-1B inflam inh -57.6
c1ccc(CCn2nnnc2C(c2cccnc2)N2CCN(c3nc4ccccc4s3)CC2)cc1 (configuration not stated)	DT40 TDP1 no CPT 11µM, TGFb inhibitor inconclusive, TDP1 cell CPT 18µM, IL-1B inflam inh -64
COc1ccc(OC)c(-c2cc(C(=O)N/N=C/c3ccc(F)cc3)c3ccccc3n2)c1	DT40 TDP1 no CPT 1.03µM, TDP1 cell CPT 5.17µM (no result: TDP1 inh, IL-1B inflam inh)
O=C(COC(=O)c1ccccc1Oc1ccccc1)Nc1ccc(Br)cc1	none (no result: TGFb inhibitor, TDP1 inh, HepG2 tox, IL-1B inflam inh)
Cc1nn(-c2ccccc2)c(-c2ccccc2[N+](=O)[O-])c1CC#N	DT40 TDP1 no CPT 16µM, TDP1 cell CPT inconclusive (no result: TDP1 inh)
CCS(=O)(=O)N1CCc2cc(C(=O)NCCc3ccc(OC)cc3)ccc21	DT40 TDP1 no CPT inconclusive, TDP1 cell CPT inconclusive (no result: IL-1B inflam inh)
COc1ccc(CCN(/C=C2\Sc3ccccc3C2=O)C(C)=O)cc1OC	none
Cc1cc(C)c(NC(=O)CCCn2c(C)c3cnn(-c4ccccc4)c(=O)c3c2C)c(C)c1	DT40 TDP1 no CPT 23.1µM, TGFb inhibitor inconclusive, TDP1 cell CPT inconclusive (no result: IL-1B inflam inh)
Cc1nn(-c2ccccc2)c(C)c1/C=N\N1CCN(c2ccc(Cl)cc2)CC1	DT40 TDP1 no CPT 10µM, TDP1 cell CPT 18µM
CC(NC(=O)Cc1ccccc1)C(c1ccccc1)N1CCOCC1 (configuration not stated)	IL-1B inflam inh -64.2
CCn1c(N2CCN(C(=S)NC)CC2)nc2ccccc21	none

Screening data (PubChem BioAssay)
